Screening results from PubChem BioAssay.
Most compounds without a hit are left out; they make up all but 19% or so of the library.
HT1080 IDH1KD tx: HT-1080 IDH1 knockdown cell toxicity (counter line). HT-1080 IDH1 knockdown viability, ATP luminescence, 48 h. 360,000 compounds, 2% hits. AID 686971. Potency, µM (highest dose often 46.1 µM), for the others: at the highest dose activity, negative = toxicity, usual class: cytotoxic;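 also: potency is read from the fitted curve at half-maximal effect; 0% = DMSO wells and -100% = cell-free medium wells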
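IDH1KD HT-1080 cells, 750/well, RPMI + 5% FBS; compound pinned after 2 h settling; 48 h, 37 °C; CellTiter-Glo luminescence; % activity normalised to DMSO and no-cell wells; curves fitted, classed by r2 and efficacy.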
HT1080NT lethal: kills 2HG-producing HT-1080-NT fibrosarcoma cells. HT-1080-NT fibrosarcoma viability, CellTiter-Glo ATP luminescence, 48 h. Potency, µM (titrated, usually from 46.1 µM), for the others: at the highest dose activity, negative = less viability, most hits filed as cytotoxic. 360,000 compounds, 1.6% hits. AID 686970;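 also: NT is the 2HG producing partner of a matched IDH1 knockdown line; potency is read from the fitted curve at half-maximal effect; 0% = DMSO-treated cells and -100% = media-only wells without cells; nearly all actives have a fitted effect of over 55% in size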
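Viability by CellTiter-Glo luminescence after 48 h compound exposure at 37C of HT-1080-NT cells (750/well, RPMI, 5% FBS). % activity scaled between DMSO wells and medium-only wells, then curve-fitted and categorized by curve class.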
DT40 TDP1 CPT: DT40-hTDP1 cell growth loss with CPT; Potency, µM (top dose mostly 46.2 µM), for the others: top-dose activity change, negative = growth inhibition, actives largely listed as inhibitors; chicken DT40 Tdp1-/-;hTDP1 cells + 20 nM CPT, ATP luminescence, 48 h; 420,000 compounds, 12% hits; also: potency is read from the fitted curve at half-maximal effect; nearly all actives have a fitted effect of over 55% in size
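Chicken DT40 Tdp1-/- cells complemented with human TDP1, 400 cells/well, exposed to compounds plus 20 nM camptothecin for at least 48 h at 37 C; viability read as ATP content by CellTiter-Glo luminescence.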
IL-1B inflam inh: inhibitors of inflammasome signaling (IL-1 beta secretion); THP-1 LPS/ATP IL-1B secretion, AlphaLISA, 16 h; stronger effect = lower value; activity change, % at 57.5 µM; 360,000 compounds, 4.7% hits; AID 743279; in the data active = activity change below about -50%; inconclusive = mostly about -30% to -49%
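Secreted IL-1B measured by AlphaLISA bead assay after 16 h compound exposure of THP-1 cells; compounds (final up to 57.5 uM) added 1 h before LPS (250 ng/mL) and ATP (1.25 mM) stimulation; lower signal means less secretion.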
DT40 TDP1 no CPT: qHTS for Inhibitors of human tyrosyl-DNA phosphodiesterase 1 (TDP1): qHTS in cells in absence of CPT | DT40 Tdp1-/- hTDP1 cells, no CPT, ATP luminescence, 48 h | Potency, µM (highest dose often 46.2 µM), for inactives: at the top dose activity change, negative = growth inhibition, most hits filed as inhibitors | 420,000 compounds, 15% hits; also: potency is read from the fitted curve at half-maximal effect; nearly all actives have a fitted effect of over 55% in size
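Camptothecin absent (DMSO only). Human TDP1-complemented DT40 knockout cells, 400 cells/well, 37 °C for minimum 48 hr; ATP measured via CellTiter-Glo, 30 min dark incubation, luminescence.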
Numbers without * were called inactive. Unless noted, calls follow the shape of the dose curve; as a rule, active = well fitted curve in the direction sought with a large enough effect; inconclusive = small, poorly fitted or top-dose-only effect, or another doubt; inactive = no such curve, though single readings can be large; an effect the other way counts as inactive or inconclusive. Unless noted, % is scaled to controls: 0 for no effect and ±100 for the full control effect.

Screening O=Cc1ccc(I)cc1 returned DT40 TDP1 CPT 1.58µM* and DT40 TDP1 no CPT 3.98µM*.
For O=C(Nc1cccc(C(=O)NC2CCCC2)c1)c1ccccc1 the results were HT1080 IDH1KD tx -11.0%, HT1080NT lethal -4.7%, DT40 TDP1 CPT inconclusive, IL-1B inflam inh inconclusive and DT40 TDP1 no CPT inconclusive.
Screening COC(=O)c1c(-c2ccc(Cl)cc2)noc1N1CCN(c2ccccc2F)CC1 returned DT40 TDP1 CPT -0.7% and DT40 TDP1 no CPT 7.1%.
O=C1/C(=C/c2cccnc2)SC(=S)N1c1ccc(O)cc1 was read as HT1080 IDH1KD tx 0.0%, HT1080NT lethal inconclusive, DT40 TDP1 CPT -23.9%, IL-1B inflam inh -99.0* and DT40 TDP1 no CPT inconclusive.
`CC(=O)Nc1ccc(C(=O)N2CCCc3ccccc32)cc1` gave HT1080 IDH1KD tx 1.4%, HT1080NT lethal 9.4%, DT40 TDP1 CPT -1.0%, IL-1B inflam inh 24.8 and DT40 TDP1 no CPT -1.1%.
COc1ccc(-c2csc3nc(-c4ccc(C)cc4)oc(=O)c23)cc1OC was read as HT1080 IDH1KD tx 13.8%, HT1080NT lethal 19.3%, DT40 TDP1 CPT 9.2µM*, IL-1B inflam inh -1.2 and DT40 TDP1 no CPT 10.3µM*.
Screening CCOC(=O)c1cc(-c2ccccc2)n(CCCC(=O)Nc2cccc(C)c2C)c1C returned DT40 TDP1 CPT 16.4µM* and DT40 TDP1 no CPT inconclusive.
Screening COc1ccccc1Nc1c2c(nc3ccc(NC(=O)c4ccc(OC)c(OC)c4)cc13)CCCC2 returned DT40 TDP1 CPT 23.1µM* and DT40 TDP1 no CPT 14.6µM*.
CCOC(=O)c1cc2sccc2n1CC(=O)N1CCc2ccccc21 was read as HT1080 IDH1KD tx inconclusive, HT1080NT lethal -21.6%, DT40 TDP1 CPT 4.61µM*, IL-1B inflam inh -3.6 and DT40 TDP1 no CPT 11.6µM*.
O=C(NCc1ccco1)c1cc(S(=O)(=O)NC2CC2)ccc1Br was read as HT1080 IDH1KD tx 14.3%, HT1080NT lethal 14.2%, DT40 TDP1 CPT 2.4%, IL-1B inflam inh -0.5 and DT40 TDP1 no CPT -10.2%.
Cc1ccc(-n2cc(CN3CCC(CO)(Cc4cccc(C(F)(F)F)c4)CC3)cn2)cc1 was read as HT1080 IDH1KD tx 18.4µM*, HT1080NT lethal 23.1µM*, DT40 TDP1 CPT 9.2µM*, IL-1B inflam inh -112.1* and DT40 TDP1 no CPT 20.6µM*.
`O=C(C1=C[C@@H](c2ccc(Br)cc2)C[C@@H](OCCCCO)O1)N1CCN(Cc2ccc3c(c2)OCO3)CC1` gave HT1080 IDH1KD tx -2.1%, HT1080NT lethal -14.2%, DT40 TDP1 CPT inconclusive, IL-1B inflam inh inconclusive and DT40 TDP1 no CPT inconclusive.
`CCOC(=O)c1cccc(NC(=O)c2cc(C)nc3c2c(C)nn3-c2ccc(C)cc2)c1` gave DT40 TDP1 CPT inconclusive and DT40 TDP1 no CPT 20.6µM*.
`CC[C@]12c3[nH]c4cc(-c5ccco5)ccc4c3CCN1C(=O)[C@@H](CC(=O)NCC13CC4CC(CC(C4)C1)C3)C[C@@H]2C(=O)N1CCN(C(=O)C2CC2)CC1` gave HT1080 IDH1KD tx inconclusive, HT1080NT lethal -21.8%, DT40 TDP1 CPT inconclusive, IL-1B inflam inh inconclusive and DT40 TDP1 no CPT 23.1µM*.
For Cc1ccc2c(c1)/C(=C/c1ccco1)C(=O)N2 the results were HT1080 IDH1KD tx -16.9%, HT1080NT lethal -18.6%, DT40 TDP1 CPT 6.1%, IL-1B inflam inh -19.7 and DT40 TDP1 no CPT inconclusive.
OCCC1CN(Cc2ccccc2OC2CCCC2)CCN1Cc1ccsc1 (configuration not stated) was read as HT1080 IDH1KD tx 7.1%, HT1080NT lethal 1.0%, DT40 TDP1 CPT inconclusive, IL-1B inflam inh -5.9 and DT40 TDP1 no CPT 14.6µM*.
`O=C1CC(c2cccs2)Cc2nc(NCC3CCCO3)ncc21` (configuration not stated) gave HT1080 IDH1KD tx 3.1%, HT1080NT lethal 11.9%, DT40 TDP1 CPT -10.5%, IL-1B inflam inh -17.7 and DT40 TDP1 no CPT -25.5%.
For CC(CNC(=O)c1sc2ncccc2c1-n1cccc1)c1ccccc1 (configuration not stated) the results were DT40 TDP1 CPT inconclusive and DT40 TDP1 no CPT 25.9µM*.
`COc1ccc(Cl)cc1NC(=O)CN(C)CC(=O)Nc1ccc(S(N)(=O)=O)cc1` gave HT1080 IDH1KD tx -9.1%, HT1080NT lethal -9.7%, DT40 TDP1 CPT -2.8%, IL-1B inflam inh -18.4 and DT40 TDP1 no CPT -9.7%.
For Cc1cccc(NC(=O)c2ccc(Cl)c(S(=O)(=O)N3CCCC3)c2)n1 the results were HT1080 IDH1KD tx -0.9%, HT1080NT lethal -0.6%, DT40 TDP1 CPT -12.1%, IL-1B inflam inh inactive and DT40 TDP1 no CPT inconclusive.
`C#CCN(C[C@@H]1[C@@H](OC(=O)NCc2ccc(OC)c(OC)c2)[C@@H](OC(=O)NCc2ccc(OC)c(OC)c2)Cn2c(=O)n(CCCCCC)c(=O)n21)S(=O)(=O)c1ccc(C)cc1` gave HT1080 IDH1KD tx 10.6%, HT1080NT lethal 0.3%, DT40 TDP1 CPT 6.2%, IL-1B inflam inh -2.8 and DT40 TDP1 no CPT -28.4%.
`CCC1(C)Cc2c(sc3nnn(Cc4ccccc4Cl)c(=O)c23)CO1` (configuration not stated) gave HT1080 IDH1KD tx -2.6%, HT1080NT lethal 11.0%, DT40 TDP1 CPT inconclusive, IL-1B inflam inh -19.7 and DT40 TDP1 no CPT 16.4µM*.
O=C(Nc1ccc(Cl)cc1)c1cc(S(=O)(=O)N2CCc3ccccc32)ccc1F was read as DT40 TDP1 CPT 18.4µM* and DT40 TDP1 no CPT 18.4µM*.
Screening COc1cc(Nc2c3c(nc4ccccc24)CCC3)cc(OC)c1OC returned HT1080 IDH1KD tx 2.06µM*, HT1080NT lethal 1.46µM*, DT40 TDP1 CPT 1.84µM*, IL-1B inflam inh 6.1 and DT40 TDP1 no CPT 2.06µM*.
Screening CNC(=O)C(=O)NCC(c1cccs1)S(=O)(=O)c1ccc(F)cc1 (configuration not stated) returned HT1080 IDH1KD tx -13.7%, HT1080NT lethal 9.1%, DT40 TDP1 CPT 7.3%, IL-1B inflam inh 19.2 and DT40 TDP1 no CPT 19.8%.
Screening S=c1[nH]nc(COc2ccccc2)n1/N=C/C(Cl)=C/c1ccccc1 returned HT1080 IDH1KD tx inconclusive, HT1080NT lethal inconclusive, DT40 TDP1 CPT 23.1µM*, IL-1B inflam inh -91.2* and DT40 TDP1 no CPT 16.4µM*.
Screening NS(=O)(=O)c1cccc(NC(=O)COC(=O)c2cc(-c3ccc(Cl)cc3)nc3ccccc23)c1 returned HT1080 IDH1KD tx inconclusive, HT1080NT lethal -20.4%, DT40 TDP1 CPT inconclusive, IL-1B inflam inh inconclusive and DT40 TDP1 no CPT inconclusive.
`Cc1c(C(=O)N2CCCC2)sc2ncnc(NCCc3ccccn3)c12` gave DT40 TDP1 CPT -2.2% and DT40 TDP1 no CPT -16.7%.
